According to the supplement of paper PMC10849652:
The full data set covers some 8,800 targets. This sample favours those with a hit. About 0.5% of all pairs of compound and target were hits.

Each target was assayed with NCC(=O)Nc1ccc(-n2nc(C(F)(F)F)cc2-c2ccc3c(ccc4ccccc43)c2)cc1 (assay: log2 fold change, soluble protein after heating vs DMSO (PISA); higher = thermal stabilisation; K562 lysate, 10 uM; active = over 0.2 and 3.5 SD of the protein, either way, in both replicates (recomputed)).
Procedure, shortened: (§1)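 Quantification was by TMTpro 16plex LC-MS/MS with equalised channel sums, applied to the supernatant after 21,000xg for 90 min. Samples were crude K562 extract at 1 mg/mL protein in PBS pH 7.4 with 1 mM MgCl2, treated with 10 μM compound for 30 min, heated for 3 min across 48°C-58°C, pooled and brought to 0.5% NP-40 at 4°C. Values are log-two fold changes in thermal stability relative to solvent controls, from duplicates.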

Chain of UniProt Q13686 (Q13686 whole entry, looked up): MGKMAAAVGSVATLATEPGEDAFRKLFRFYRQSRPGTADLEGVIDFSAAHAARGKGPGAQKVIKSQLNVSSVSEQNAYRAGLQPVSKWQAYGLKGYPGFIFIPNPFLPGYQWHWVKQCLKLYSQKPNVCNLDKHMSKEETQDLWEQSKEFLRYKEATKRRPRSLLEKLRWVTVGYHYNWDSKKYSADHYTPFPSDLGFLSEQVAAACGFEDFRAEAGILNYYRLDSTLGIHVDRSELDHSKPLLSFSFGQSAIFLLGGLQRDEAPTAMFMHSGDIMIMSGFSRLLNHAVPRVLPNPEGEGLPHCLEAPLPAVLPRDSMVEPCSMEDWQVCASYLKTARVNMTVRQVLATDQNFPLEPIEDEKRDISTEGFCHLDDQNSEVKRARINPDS
Chain of UniProt O00170 (O00170 whole entry, looked up): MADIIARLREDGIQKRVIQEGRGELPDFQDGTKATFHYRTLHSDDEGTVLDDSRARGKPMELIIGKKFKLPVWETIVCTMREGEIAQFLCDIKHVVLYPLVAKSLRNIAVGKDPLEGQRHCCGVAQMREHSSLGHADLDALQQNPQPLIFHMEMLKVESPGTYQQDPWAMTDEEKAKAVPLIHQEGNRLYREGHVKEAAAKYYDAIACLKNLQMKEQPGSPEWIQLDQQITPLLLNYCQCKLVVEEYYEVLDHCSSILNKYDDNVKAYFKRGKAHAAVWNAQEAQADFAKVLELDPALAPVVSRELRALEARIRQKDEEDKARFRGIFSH
Chain of UniProt P27144 (P27144 whole entry, looked up): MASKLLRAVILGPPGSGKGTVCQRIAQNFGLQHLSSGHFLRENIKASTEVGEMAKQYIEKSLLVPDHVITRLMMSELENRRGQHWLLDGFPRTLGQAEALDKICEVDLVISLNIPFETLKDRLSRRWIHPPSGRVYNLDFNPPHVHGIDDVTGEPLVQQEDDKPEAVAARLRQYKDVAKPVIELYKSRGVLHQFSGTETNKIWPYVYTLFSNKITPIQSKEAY
Chain of UniProt P30838 (P30838 whole entry, looked up): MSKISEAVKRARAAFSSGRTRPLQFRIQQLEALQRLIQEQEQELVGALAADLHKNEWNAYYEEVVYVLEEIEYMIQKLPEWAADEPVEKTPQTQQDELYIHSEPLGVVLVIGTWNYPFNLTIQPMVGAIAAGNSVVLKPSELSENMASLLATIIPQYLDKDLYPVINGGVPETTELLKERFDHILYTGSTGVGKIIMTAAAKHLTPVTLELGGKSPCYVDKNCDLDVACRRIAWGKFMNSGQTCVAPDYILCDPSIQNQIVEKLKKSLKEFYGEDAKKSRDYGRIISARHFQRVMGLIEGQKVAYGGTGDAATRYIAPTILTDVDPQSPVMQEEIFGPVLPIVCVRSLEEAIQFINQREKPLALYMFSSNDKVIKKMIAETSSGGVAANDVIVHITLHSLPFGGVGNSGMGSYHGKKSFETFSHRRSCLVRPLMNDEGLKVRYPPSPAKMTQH
Chain of UniProt Q9BTT0 (Q9BTT0 whole entry, looked up): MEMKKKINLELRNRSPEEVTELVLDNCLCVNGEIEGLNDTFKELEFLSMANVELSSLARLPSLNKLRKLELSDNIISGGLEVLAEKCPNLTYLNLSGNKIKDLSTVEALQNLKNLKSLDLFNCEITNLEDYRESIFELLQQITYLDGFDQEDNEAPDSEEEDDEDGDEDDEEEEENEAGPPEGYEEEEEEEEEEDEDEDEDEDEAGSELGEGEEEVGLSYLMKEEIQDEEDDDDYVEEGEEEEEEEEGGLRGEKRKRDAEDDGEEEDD
Chain of UniProt P35611 (P35611 whole entry, looked up): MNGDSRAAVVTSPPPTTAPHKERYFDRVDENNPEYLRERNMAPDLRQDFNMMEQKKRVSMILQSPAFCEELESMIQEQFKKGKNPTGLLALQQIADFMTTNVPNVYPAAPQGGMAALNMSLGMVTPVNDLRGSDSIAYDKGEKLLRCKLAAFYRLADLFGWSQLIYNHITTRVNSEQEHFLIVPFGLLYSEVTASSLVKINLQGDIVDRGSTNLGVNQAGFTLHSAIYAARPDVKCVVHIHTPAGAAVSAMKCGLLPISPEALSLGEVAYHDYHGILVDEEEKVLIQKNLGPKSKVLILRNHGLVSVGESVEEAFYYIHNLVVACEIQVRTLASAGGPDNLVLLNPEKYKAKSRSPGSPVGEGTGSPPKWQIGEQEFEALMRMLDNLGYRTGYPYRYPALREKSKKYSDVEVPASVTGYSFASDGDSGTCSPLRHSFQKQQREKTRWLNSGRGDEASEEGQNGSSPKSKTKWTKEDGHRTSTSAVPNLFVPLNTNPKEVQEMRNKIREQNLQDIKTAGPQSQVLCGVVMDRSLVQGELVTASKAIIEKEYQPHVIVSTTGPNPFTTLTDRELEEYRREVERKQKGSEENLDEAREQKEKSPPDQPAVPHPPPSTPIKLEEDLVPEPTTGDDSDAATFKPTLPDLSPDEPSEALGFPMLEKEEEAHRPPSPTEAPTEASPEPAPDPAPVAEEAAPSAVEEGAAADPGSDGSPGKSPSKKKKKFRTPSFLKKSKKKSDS
Chain of UniProt O75843 (O75843 whole entry, looked up): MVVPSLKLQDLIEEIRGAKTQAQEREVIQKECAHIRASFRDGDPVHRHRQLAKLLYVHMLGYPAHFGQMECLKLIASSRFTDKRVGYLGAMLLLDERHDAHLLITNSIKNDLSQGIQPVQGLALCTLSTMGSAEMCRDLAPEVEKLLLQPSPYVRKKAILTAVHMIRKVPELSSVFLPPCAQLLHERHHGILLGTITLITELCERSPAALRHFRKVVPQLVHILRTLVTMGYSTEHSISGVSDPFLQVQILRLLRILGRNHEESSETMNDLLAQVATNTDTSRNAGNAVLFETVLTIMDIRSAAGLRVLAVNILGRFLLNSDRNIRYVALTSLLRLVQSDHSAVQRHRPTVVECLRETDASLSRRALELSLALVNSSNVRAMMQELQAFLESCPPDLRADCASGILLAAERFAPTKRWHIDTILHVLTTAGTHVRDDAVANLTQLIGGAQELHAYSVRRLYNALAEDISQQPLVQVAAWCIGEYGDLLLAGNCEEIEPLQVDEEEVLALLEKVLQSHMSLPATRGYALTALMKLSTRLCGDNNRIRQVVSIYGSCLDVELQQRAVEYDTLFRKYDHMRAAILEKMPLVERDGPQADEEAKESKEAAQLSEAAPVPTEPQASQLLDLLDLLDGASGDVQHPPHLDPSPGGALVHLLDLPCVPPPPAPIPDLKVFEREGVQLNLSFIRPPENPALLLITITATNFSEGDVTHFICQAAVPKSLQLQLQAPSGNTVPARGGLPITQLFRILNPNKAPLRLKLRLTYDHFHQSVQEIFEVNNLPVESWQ
Chain of UniProt P50995 (P50995 whole entry, looked up): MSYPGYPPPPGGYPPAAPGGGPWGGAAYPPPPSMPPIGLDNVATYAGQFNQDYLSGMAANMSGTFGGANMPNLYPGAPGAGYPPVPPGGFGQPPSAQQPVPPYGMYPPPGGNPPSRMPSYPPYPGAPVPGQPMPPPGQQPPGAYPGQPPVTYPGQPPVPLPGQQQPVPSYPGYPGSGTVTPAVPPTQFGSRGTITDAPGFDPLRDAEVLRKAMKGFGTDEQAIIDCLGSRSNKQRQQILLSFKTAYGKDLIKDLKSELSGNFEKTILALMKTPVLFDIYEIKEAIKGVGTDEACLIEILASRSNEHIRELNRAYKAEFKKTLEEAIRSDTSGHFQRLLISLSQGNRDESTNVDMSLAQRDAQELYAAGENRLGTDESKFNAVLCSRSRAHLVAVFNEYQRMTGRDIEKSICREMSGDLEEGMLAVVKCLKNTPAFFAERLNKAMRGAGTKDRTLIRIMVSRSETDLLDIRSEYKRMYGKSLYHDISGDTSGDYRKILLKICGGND
Chain of UniProt P55263 (P55263 whole entry, looked up): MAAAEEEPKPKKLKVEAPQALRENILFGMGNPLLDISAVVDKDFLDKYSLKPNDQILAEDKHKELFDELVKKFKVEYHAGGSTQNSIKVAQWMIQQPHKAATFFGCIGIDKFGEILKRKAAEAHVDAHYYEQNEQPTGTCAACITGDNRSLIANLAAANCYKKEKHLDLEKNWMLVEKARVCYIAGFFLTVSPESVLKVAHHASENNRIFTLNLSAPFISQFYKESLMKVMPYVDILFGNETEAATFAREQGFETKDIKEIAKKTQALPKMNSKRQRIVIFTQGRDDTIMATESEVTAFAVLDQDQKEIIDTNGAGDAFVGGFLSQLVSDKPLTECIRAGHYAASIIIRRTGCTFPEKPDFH
Chain of UniProt Q8NFV4 (Q8NFV4 whole entry, looked up): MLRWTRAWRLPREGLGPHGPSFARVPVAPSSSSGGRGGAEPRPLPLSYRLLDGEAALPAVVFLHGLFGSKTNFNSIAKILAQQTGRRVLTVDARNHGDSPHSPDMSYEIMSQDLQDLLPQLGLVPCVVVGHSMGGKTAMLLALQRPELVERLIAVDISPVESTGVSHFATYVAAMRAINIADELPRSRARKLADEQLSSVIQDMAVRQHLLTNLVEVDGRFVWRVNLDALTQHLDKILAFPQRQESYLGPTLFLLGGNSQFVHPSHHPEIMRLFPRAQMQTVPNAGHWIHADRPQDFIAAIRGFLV
Chain of UniProt Q9BQI0 (Q9BQI0 whole entry, looked up): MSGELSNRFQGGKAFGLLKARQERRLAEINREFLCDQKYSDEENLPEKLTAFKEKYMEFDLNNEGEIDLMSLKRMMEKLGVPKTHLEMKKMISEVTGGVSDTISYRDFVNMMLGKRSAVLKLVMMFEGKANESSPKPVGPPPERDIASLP
Chain of UniProt Q9BT30 (Q9BT30 whole entry, looked up): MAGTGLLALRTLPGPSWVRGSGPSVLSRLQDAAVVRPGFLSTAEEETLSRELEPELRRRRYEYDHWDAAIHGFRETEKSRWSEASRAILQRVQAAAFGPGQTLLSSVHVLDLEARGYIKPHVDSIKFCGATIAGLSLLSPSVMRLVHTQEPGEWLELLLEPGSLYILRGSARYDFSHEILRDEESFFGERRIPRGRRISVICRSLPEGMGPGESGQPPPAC
Chain of UniProt Q9P1F3 (Q9P1F3 whole entry, looked up): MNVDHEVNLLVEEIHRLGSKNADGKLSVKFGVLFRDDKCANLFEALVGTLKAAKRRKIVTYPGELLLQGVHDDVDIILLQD

Row | Target | log2 fold change
1 | AP1G2 (UniProt O75843) | 0.071 (inactive)
2 | ABHD11 (UniProt Q8NFV4) | -0.001 (inactive)
3 | ACSL4 (UniProt O60488) | 0.137 (inactive)

Each target was assayed with O=C(CCCCCCC(=O)Nc1ccccc1)NO [vorinostat] in the same assay as above.
Procedure, shortened: as §1

Row | Target | log2 fold change
4 | ADD1 isoform 4 (UniProt P35611) | 0.237 (inactive)
5 | ANKRD44 isoform 2 (UniProt Q8N8A2) | 0.073 (inactive)
6 | ANXA11 (UniProt P50995) | -0.117 (inactive)
7 | ABRACL (UniProt Q9P1F3) | -0.845 (active)
8 | ABCC5 (UniProt O15440) | 0.042 (inactive)
9 | ARMC6 (UniProt Q6NXE6) | -0.422 (active)
10 | ANP32E (UniProt Q9BTT0) | 0.217 (inactive)
11 | ACOX1 isoform 2 (UniProt Q15067) | 0.09 (inactive)
12 | ADAR isoform 4 (UniProt P55265) | -0.35 (active)
13 | ARMCX5 (UniProt Q6P1M9) | 0.102 (inactive)
14 | ADK (UniProt P55263) | -0.052 (inactive)
15 | ALKBH1 (UniProt Q13686) | -0.284 (active)
16 | ACLY (UniProt P53396) | -0.029 (inactive)
17 | ALKBH7 (UniProt Q9BT30) | 1.23 (active)
18 | AIF1L (UniProt Q9BQI0) | -0.048 (inactive)
19 | AIP (UniProt O00170) | -0.061 (inactive)
20 | ALDH3A1 (UniProt P30838) | 0.145 (inactive)
21 | ANXA2 (UniProt H0YL33) | -0.153 (inactive)
22 | AK4 (UniProt P27144) | 0.037 (inactive)
23 | ANKRD30B (UniProt Q9BXX2) | 0.147 (inactive)
